These results are taken from PubChem BioAssay AID504332 (National Center for Advancing Translational Sciences (NCATS), 2011).

Screen size: about 350,000 compounds; about 31,000 (8.9%) were called active. Another 15% or so got no clear call; they are omitted. Only a selection was taken, and actives are over-represented in it overall. Unmarked numbers belong to inactive results. Calls come from the whole dose curve; as a rule, active = well fitted inhibition curve with a large enough effect; inconclusive = small, poorly fitted or top-dose-only effect; inactive = no such curve, though single readings can be large or run the other way.
% is set by controls: 0 for no effect and ±100 for the full control effect; potency is the fitted concentration of half-maximal effect.

Chain of Histone-lysine N-methyltransferase EHMT2 (Homo sapiens) (Q96KQ7 913-1193 limits assumed): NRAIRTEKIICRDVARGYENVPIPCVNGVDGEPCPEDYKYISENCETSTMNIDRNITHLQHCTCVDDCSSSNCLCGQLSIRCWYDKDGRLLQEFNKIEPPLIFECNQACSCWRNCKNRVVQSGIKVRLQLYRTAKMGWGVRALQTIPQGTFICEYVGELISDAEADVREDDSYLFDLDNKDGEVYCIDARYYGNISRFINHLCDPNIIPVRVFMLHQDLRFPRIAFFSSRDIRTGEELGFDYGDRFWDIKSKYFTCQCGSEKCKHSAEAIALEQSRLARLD

For this test, the target named is Histone-lysine N-methyltransferase EHMT2 (Homo sapiens) (UniProt Q96KQ7). As to the kind of experiment: qHTS Assay for Inhibitors of Histone Lysine Methyltransferase G9a. Note: nearly all actives have a fitted effect of over 75% in size. The settings on record: G9a H3K9 monomethylation, AlphaScreen, 2 h; series mostly up to 59 µM; activity, negative = inhibition: at the top concentration. In short, it runs like this:
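Compounds were preincubated with 20 nM G9a for 15 min, after which biotinylated H3K9 peptide (500 nM) and SAM (20 uM) started a 2 h room-temperature reaction. Monomethylated product was quantified by antibody-based AlphaScreen chemiluminescence.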
Background: qHTS replaces the single test concentration by a dilution series.
For the compound `NC(=O)NC(=O)C(OC(=O)CCNS(=O)(=O)c1ccccc1)c1ccccc1` (centres undefined), the “activity, negative = inhibition” value was -49.4%.
Take `CC[n+]1cc(C)ccc1/C=C/c1ccc(N(C)C)cc1`: the Potency was 6.31 µM (active).
As to `O=C(NCCCc1ccccc1)c1ccc2c(c1)sc1nc(-c3ccc(F)cc3)cn12`, the “activity, negative = inhibition” value was -17.8%.
Same read-out and setting: with `COc1ccc(Nc2nc(Cl)nc(NCc3ccco3)n2)cc1` the figure was 8.73%; with `O=C(NCC12CC3CC(CC(C3)C1)C2)c1cc2nc(-c3ccccc3)cc(C(F)(F)F)n2n1`, -1.06%.
Regarding `O=C(CSC(=S)N1CCOCC1)c1cc(Br)cc(Br)c1O`, the Potency was 79.4 µM (active).
On to `O=C(NNC(=O)c1cccc(S(=O)(=O)Nc2ccc(Cl)cc2)c1)c1ccc(=O)[nH]c1`, for which the “activity, negative = inhibition” value is 17.2% [at 12.7 µM].
The same measure, in the same setting: with `Cc1[nH]c2ccccc2c1C(=O)CN1CC(C)CC(C)C1` (centres undefined) the figure was -25.6% [at 102 µM]; with `Cc1ccc2nc(COc3cccc(NC(=O)c4ccccc4Cl)c3)cc(=O)n2c1`, 10.2%.
In the case of `O=C(CCn1c(=O)c2sccc2n(Cc2ccc(F)cc2)c1=O)NCc1ccc2c(c1)OCO2`, the “activity, negative = inhibition” value was -1.21%.
The same measure, in the same setting: then `Cc1ccc(Cc2nnc(SCC(=O)Nc3ccc(C)cc3C)[nH]c2=O)cc1`, with -35.1% [at 102 µM].
`O=C(c1cc(S(=O)(=O)N2CCOCC2)ccc1Cl)N1CCOCC1`: the activity, negative = inhibition is 6.5% [at 102 µM].
For `Cc1ccccc1OCC(=O)N(Cc1cccc(F)c1)C1CCS(=O)(=O)C1` (centres undefined), the “activity, negative = inhibition” value is 65.3% [at 102 µM].
The same measure, in the same setting: with `O=C(O)C#Cc1cccc2ccccc12` the figure was -4.59% [at 102 µM]; with `CCC(=O)Nc1ccc2nc(SCC(=O)N3CCc4ccccc43)sc2c1`, 5.3%; with `COc1ccc(OC)c(CNC(=O)c2c3c(nc4ccccc24)C(=O)N(C2CCCCC2)C3)c1`, 8.12%.
Same read-out and setting: then `COc1cc2c(cc1/C=C1/NC(=O)N(c3ccccc3)C1=O)OCO2`, with 14.8%; and `CCOc1ccc(N/C=C/C(=O)c2cc(OC)c(OC)c(OC)c2)cc1`, with -10.6% [at 0.501 µM].
Still for that read-out and setting: then `O=C(/C=C/c1ccccc1)N1CCN(Cc2cc(=O)n3nc(-c4ccccc4F)sc3n2)CC1`, with 3.63%.
With `CN1CCN(CC(=O)Nc2sc3c(c2C#N)CCC(C(C)(C)C)C3)CC1` (centres undefined), the “activity, negative = inhibition” value was 2.75% [at 12.7 µM].
On the same count and under the same terms, with `O=C(O)c1c(CNCc2cccc(F)c2)c2ccccc2n1Cc1ccccc1` the figure was -2.2%.
Turning to `Cn1c(CC2Sc3ccccc3NC2=O)nnc1SCC(=O)c1ccc(Cl)cc1` (centres undefined), the Potency is 14.1 µM (active).
Turning to `CCN(CC(=O)Nc1ccc(NC(C)=O)cc1)C(=O)C1CC(=O)N(Cc2ccc(C)cc2)C1` (centres undefined), the activity, negative = inhibition is -0.244% [at 0.501 µM].
Turning to `CCOc1cc(/C=N/O)ccc1OCc1ccccc1F`, the “activity, negative = inhibition” value was 2.07%.
The same measure, in the same setting: then `O=C(CSCc1c(Cl)cccc1Cl)NN1C(=O)c2ccccc2C1=O`, with -11.1% [at 2.33 µM]; and `CCN(CC)CCn1c2c(c(SCC(=O)Nc3nc4ccccc4s3)nc1=O)CCCC2`, with 5.88% [at 0.501 µM]; and `Cc1ccc(S(=O)(=O)N2CCN(CC(=O)N/N=C/c3cc([N+](=O)[O-])ccc3Cl)CC2)cc1`, with 3.6% [at 102 µM].
With `O=C(CN(CC1CCCO1)C(=O)CNS(=O)(=O)c1ccc(Cl)cc1)NCc1ccccc1` (centres undefined), the “activity, negative = inhibition” value is 11.7% [at 102 µM].
Still for that read-out and setting: then `COc1ccc(NC(=O)N2CCCC(C(=O)Nc3ccccc3OC)C2)cc1` (centres undefined), with -0.0547% [at 102 µM].
On the same count and under the same terms, with `COc1ccc2c(c1)CCc1c(C(=O)Nc3cc(C)ccc3O)noc1-2` the figure was -23.4%.
As to `CC(=O)N1Cc2ccccc2CC1C(=O)O` (centres undefined), the Potency is 17.8 µM (active).
On to `CN=C1S/C(=C\c2ccc(Sc3ccc(Cl)cc3)o2)C(=O)N1C`, for which the “activity, negative = inhibition” value is 0.554% [at 102 µM].
The same measure, in the same setting: with `CC(OC(=O)c1ccc(S(=O)(=O)N2CCOCC2)cc1)c1ccccc1` (centres undefined) the figure was 30.1% [at 102 µM].
For `Cc1cc(/C=C2\SC(=Nc3ccc(N4CCOCC4)cc3)N(C)C2=O)c(C)n1-c1cccnc1`, the Potency was 70.8 µM (active).
As for `CCN1C(=O)c2cccc3c(N)ccc1c23`, the Potency is 39.8 µM (active).
Consider `CCn1c(Cc2ccc(OC)cc2)nnc1SCC(=O)Nc1ccc(N2CCOCC2)cc1`, for which the activity, negative = inhibition is 6.79% [at 102 µM].
As to `COc1ccccc1/C=N/N1CCN(Cc2ccccc2Cl)CC1`, the “activity, negative = inhibition” value was 7.68% [at 0.501 µM].
The same measure, in the same setting: with `CN(C)S(=O)(=O)c1cc(NC(=O)CN2C(=O)NC3(CCCc4ccccc43)C2=O)ccc1Cl` (centres undefined) the figure was -7.78%.
Turning to `O=C(c1ccc(Cl)s1)N(Cc1nnc(-c2ccccc2Cl)o1)C1CC1`, the activity, negative = inhibition is 9.15% [at 12.7 µM].
For the compound `COc1ccc(Cl)cc1-n1c(=S)sc2c(=O)n(-c3ccc(F)cc3)c(SCC(=O)O)nc21`, the Potency was 28.2 µM (active).
Take `CCOCCCN1C(=O)C2C(C(=O)Nc3ccc(OCC)cc3)C3C=CC2(O3)C1C(=O)NC1CCCCC1` (centres undefined): the “activity, negative = inhibition” value was 15.1% [at 102 µM].
On the same count and under the same terms, then `CCn1cc(C(=O)NCc2ccc(C)cc2)c(=O)c2cc(S(=O)(=O)N3CCc4ccccc4C3)ccc21`, with -3.65%.
With `O=S(=O)(c1ccccc1)c1nc(Cc2ccccc2)oc1N1CCOCC1`, the Potency is 7.08 µM (active).
Consider `NC(=O)C1CCN(C(=O)c2ccc3c(=O)n(Cc4cccc(Br)c4)c(=S)[nH]c3c2)CC1`, for which the Potency was 39.8 µM (active).
For `CC(C)(C)OC(=O)NCCCCCC(=O)N/N=C/c1coc2ccccc2c1=O`, the “activity, negative = inhibition” value is -6.59% [at 102 µM].
On the same count and under the same terms, then `O=S(=O)(NCCc1nnc2ccc(SCc3ccc(Cl)cc3Cl)nn12)c1ccccc1`, with -4.22%; and `Cc1sc2ncnc(N3CCC(C(=O)Nc4ccc(F)cc4Cl)CC3)c2c1C`, with -22.6% [at 12.7 µM]; and `COc1cc(CNC(=O)c2cc3n(n2)CCCN(Cc2cccc(F)c2)C3=O)cc(OC)c1OC`, with 15.2%.
For the compound `Cc1nnc(NC(=O)/C=C/c2ccco2)s1`, the Potency was 31.6 µM (active).
